Test in all cases: NCI-60 one-dose screen, 48 h (100 = growth as untreated, 0 = no growth, -100 = all killed)
For one assay, the system named is DU-145 prostate. As to conditions: 10 µM unless noted.
The test system of a further assay is K-562 leukemia. As to conditions: 10 µM unless noted.
A further assay deals with MALME-3M melanoma. As to conditions: 10 µM unless noted.
The next assay deals with MDA-MB-231 breast. As to conditions: 10 µM unless noted.
Another assay relates to RXF 393 renal. As to conditions: 10 µM unless noted.
A further assay relates to SF-268 CNS. As to conditions: 10 µM unless noted.
The next assay has as its system SF-295 CNS. As to conditions: 10 µM unless noted.
The test system of the next assay is SF-539 CNS. As to conditions: 10 µM unless noted.
The test system of a further assay is UACC-257 melanoma. As to conditions: 10 µM unless noted.
The next assay concerns M14 melanoma. As to conditions: 10 µM unless noted.
The test system of another assay is HCT-15 colon. As to conditions: 10 µM unless noted.
The test system of a further assay is HT29 colon. As to conditions: 10 µM unless noted.
In another assay the test system is SNB-19 CNS. As to conditions: 10 µM unless noted.
For a further assay, the system named is U251 CNS. As to conditions: 10 µM unless noted.
A further assay deals with PC-3 prostate. As to conditions: 10 µM unless noted.
The test system of another assay is SK-MEL-5 melanoma. As to conditions: 10 µM unless noted.
Another assay deals with UACC-62 melanoma. As to conditions: 10 µM unless noted.
For the next assay, the system named is LOX IMVI melanoma. As to conditions: 10 µM.
The subject of the next assay is SK-MEL-28 melanoma. As to conditions: 10 µM unless noted.

Each structure is given as a SMILES string. About 83,000 compounds went through this panel and 20% of them were active in at least one assay; those are over-represented in the sample as a whole.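 Results are percent growth after 48 hours of single-concentration exposure. 100 means growth as in untreated cells, lower positive values show inhibition; negative values down to -100 show cell death.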 A number with no mark means an inactive call. The source made the active and inactive calls. How the source made its calls: active means growth percent below 10; inactive means the rest.

On to `COc1ccc2[nH]c(O)c(N=NC(=O)Cn3c(-c4ccccc4)nc4cc(C)ccc43)c2c1`, for which the growth in the assay with DU-145 prostate is 38.2%; in the assay with K-562 leukemia, 12.3%; in the assay with MALME-3M melanoma, -48% (active); in the assay with MDA-MB-231 breast it was -26.3% (active); with RXF 393 renal, -35.6% (active); in the assay with SF-268 CNS it was 38.5%. Moreover, the growth with SF-295 CNS is 44.9%; with SF-539 CNS it was -28.1% (active); with UACC-257 melanoma, 21.7%; in the assay with M14 melanoma, 9.19% (active); with HCT-15 colon, 3.08% (active); with HT29 colon it was -1.1% (active). Further, the growth is 59.2% in the assay with SNB-19 CNS; 32.4% in the assay with U251 CNS; 21.5% in the assay on PC-3 prostate; -23.8% (active) in the assay on SK-MEL-5 melanoma; 6.74% (active) in the assay on UACC-62 melanoma; 38.3% in the assay with LOX IMVI melanoma. In addition, the growth with SK-MEL-28 melanoma is -23.6% (active).
Consider `COc1ccc2c(c1)c(-c1cc3nc(-c4cn(C)c5ncc(Br)cc45)cc(N)n3n1)cn2C`, for which the growth is 26% with DU-145 prostate; -33.5% (active) in the assay with K-562 leukemia; -88.4% (active) in the assay on MALME-3M melanoma; -73% (active) with MDA-MB-231 breast; -72.9% (active) with RXF 393 renal; 12.4% in the assay with SF-268 CNS. Further, the growth in the assay on SF-295 CNS was -67.2% (active); in the assay with SF-539 CNS, -87.6% (active); in the assay on UACC-257 melanoma, -74.3% (active); with M14 melanoma it was -74.4% (active); in the assay on HCT-15 colon it was -48% (active); with HT29 colon, -88.5% (active). The growth with SNB-19 CNS was -16.9% (active); in the assay with U251 CNS it was -57.3% (active); with PC-3 prostate, -19.5% (active); in the assay with SK-MEL-5 melanoma it was -88.1% (active); in the assay on UACC-62 melanoma, -82.2% (active); in the assay with LOX IMVI melanoma, -100% (active). Moreover, in the assay with SK-MEL-28 melanoma, the growth was -92.8% (active).
With `CCCn1cc(-c2nc(Nc3ccc(C(=O)NCCCCNc4cccc5c4C(=O)N(C4CCC(=O)NC4=O)C5=O)cc3)nc3[nH]ccc23)cn1` (centres undefined), the growth in the assay on DU-145 prostate is 64.1%; in the assay on K-562 leukemia, 15.8%; in the assay with MALME-3M melanoma, -24.4% (active); in the assay with MDA-MB-231 breast it was -23.3% (active); in the assay with RXF 393 renal, 34.9%; in the assay on SF-268 CNS, 28.2%. Besides, the growth is 28.3% with SF-295 CNS; 26.6% in the assay with SF-539 CNS; 96.4% in the assay on UACC-257 melanoma; 21.4% in the assay on M14 melanoma; 40.1% in the assay on HCT-15 colon; 28.1% in the assay with HT29 colon. Besides, the growth is 54.1% with U251 CNS; 3.62% (active) with PC-3 prostate; 15.8% in the assay with SK-MEL-5 melanoma; 74.6% in the assay on UACC-62 melanoma; 90.5% in the assay on LOX IMVI melanoma; 59.3% in the assay on SK-MEL-28 melanoma.
`CC1=C(C#N)C2=NNCC(c3ccccc3)=NN2C(c2ccccc2)=C1`: the growth was 111% with DU-145 prostate; 110% in the assay with K-562 leukemia; 93.3% in the assay on MALME-3M melanoma; 105% with MDA-MB-231 breast; 131% with RXF 393 renal; 134% in the assay with SF-268 CNS. Moreover, the growth in the assay on SF-295 CNS is 103%; with SF-539 CNS, 102%; with UACC-257 melanoma, 96.6%; in the assay with M14 melanoma, 103%; in the assay with HCT-15 colon, 104%; in the assay with HT29 colon it was 114%. For the same compound, the growth is 97.3% with SNB-19 CNS; 96.2% in the assay on U251 CNS; 106% with PC-3 prostate; 106% in the assay with SK-MEL-5 melanoma; 96% in the assay on UACC-62 melanoma; 109% in the assay on LOX IMVI melanoma. In addition, the growth in the assay on SK-MEL-28 melanoma is 109%.
Take `CC(=O)c1cccc(NC(=O)CCC(=O)NS(=O)(=O)c2ccc(C)cc2)c1`: the growth is 122% in the assay on DU-145 prostate; 101% in the assay on K-562 leukemia; 103% in the assay with MALME-3M melanoma; 107% in the assay with MDA-MB-231 breast; 132% in the assay on RXF 393 renal; 134% in the assay with SF-268 CNS. In addition, the growth with SF-295 CNS is 104%; in the assay on SF-539 CNS it was 105%; in the assay with UACC-257 melanoma, 103%; with M14 melanoma it was 102%; with HCT-15 colon, 107%; in the assay with HT29 colon, 106%. Besides, the growth is 98.5% with SNB-19 CNS; 104% in the assay with U251 CNS; 105% in the assay on PC-3 prostate; 109% in the assay on SK-MEL-5 melanoma; 102% with UACC-62 melanoma; 104% in the assay with LOX IMVI melanoma. In addition, the growth in the assay on SK-MEL-28 melanoma was 108%.
As to `Cn1cc(-c2cc(N)n3nc(-c4c[nH]c5ccccc45)cc3n2)c2cc(Br)cnc21`, the growth in the assay on DU-145 prostate was 5.95% (active); in the assay on K-562 leukemia, -23.9% (active); in the assay with MALME-3M melanoma, -83.9% (active); with MDA-MB-231 breast, -83.4% (active); in the assay on RXF 393 renal, -76.3% (active); in the assay with SF-268 CNS, 0.392% (active). In addition, the growth with SF-295 CNS was -71.6% (active); in the assay on SF-539 CNS it was -93.5% (active); in the assay with UACC-257 melanoma, -78.9% (active); in the assay with M14 melanoma it was -71% (active); in the assay on HCT-15 colon, -58.5% (active); with HT29 colon, -80.7% (active). Besides, the growth in the assay with SNB-19 CNS was -39.6% (active); in the assay with U251 CNS, -79.7% (active); in the assay with PC-3 prostate, -43.3% (active); in the assay on SK-MEL-5 melanoma, -94.2% (active); with UACC-62 melanoma, -95% (active); in the assay on LOX IMVI melanoma, -94.1% (active). For the same compound, the growth in the assay with SK-MEL-28 melanoma was -96.2% (active).
In the case of `CN(C)CCCNC(=O)c1cc(NC(=O)c2cc(NC(=O)c3ccc(C#Cc4ccccc4)cc3)cn2C)cn1C`, the growth is 18.2% with DU-145 prostate; -54.9% (active) with K-562 leukemia; -95.8% (active) with MALME-3M melanoma; -68.8% (active) with MDA-MB-231 breast; -37.7% (active) in the assay on RXF 393 renal; 18.1% in the assay on SF-268 CNS. For the same compound, the growth in the assay on SF-295 CNS was -91.8% (active); in the assay with SF-539 CNS, -84.1% (active); in the assay on UACC-257 melanoma, 43.8%; in the assay with M14 melanoma it was -79.8% (active); with HCT-15 colon, -20.6% (active); in the assay with HT29 colon, -68.4% (active). Moreover, the growth in the assay with SNB-19 CNS is 24.7%; in the assay with U251 CNS, -91.6% (active); in the assay on PC-3 prostate, -30.8% (active); with SK-MEL-5 melanoma, -93.7% (active); in the assay with UACC-62 melanoma it was -33.1% (active); in the assay with SK-MEL-28 melanoma it was 47.1%.
Regarding `COc1ccc(-c2ccnc(SCc3cc4ccccc4[nH]c3=O)n2)cc1OC`, the growth in the assay with DU-145 prostate was 36.4%; with K-562 leukemia, 62.9%; in the assay on MALME-3M melanoma, 8.86% (active); with MDA-MB-231 breast, -51.8% (active); with RXF 393 renal, -30.4% (active); in the assay on SF-268 CNS, 23%. Further, the growth in the assay on SF-295 CNS is -78.3% (active); in the assay on SF-539 CNS it was -84.7% (active); with UACC-257 melanoma, 29.5%; with M14 melanoma it was 45.4%; in the assay on HCT-15 colon, 39.5%; with HT29 colon it was -80.8% (active). In addition, the growth in the assay with SNB-19 CNS is -7.41% (active); in the assay with U251 CNS, -13.5% (active); in the assay with PC-3 prostate, -21.9% (active); in the assay on SK-MEL-5 melanoma, 1.35% (active); in the assay on UACC-62 melanoma, 1.83% (active); in the assay with SK-MEL-28 melanoma, 9.54% (active).

The values above are taken from PubChem BioAssay (NCI).
